In this assay the target is Estrogen receptor beta (Homo sapiens) (UniProt Q92731). Put plainly: displacement of fluorescent estrogen from ERbeta – cell-based, Cos7 ERbeta-GFP, flow cytometry, primary screen (AID 1210).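 Further: 0% = DMSO vehicle wells and 100% = complete loss of labeled estradiol signal.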 Conditions: fluorescent estrogen binding, stronger effect = higher value. On the technique in general: A flow cytometer gives signals particle by particle.
Setting [1] is: ligand binding inhibition, at 0.1 µM.

The source made the active and inactive calls.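 How the source made its calls: active means blocks over 70% of labeled estradiol binding at 10 µM, or over a set limit at 100 nM; inactive means the rest.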

Sequence of Estrogen receptor beta (Homo sapiens) (Q92731 whole entry, looked up): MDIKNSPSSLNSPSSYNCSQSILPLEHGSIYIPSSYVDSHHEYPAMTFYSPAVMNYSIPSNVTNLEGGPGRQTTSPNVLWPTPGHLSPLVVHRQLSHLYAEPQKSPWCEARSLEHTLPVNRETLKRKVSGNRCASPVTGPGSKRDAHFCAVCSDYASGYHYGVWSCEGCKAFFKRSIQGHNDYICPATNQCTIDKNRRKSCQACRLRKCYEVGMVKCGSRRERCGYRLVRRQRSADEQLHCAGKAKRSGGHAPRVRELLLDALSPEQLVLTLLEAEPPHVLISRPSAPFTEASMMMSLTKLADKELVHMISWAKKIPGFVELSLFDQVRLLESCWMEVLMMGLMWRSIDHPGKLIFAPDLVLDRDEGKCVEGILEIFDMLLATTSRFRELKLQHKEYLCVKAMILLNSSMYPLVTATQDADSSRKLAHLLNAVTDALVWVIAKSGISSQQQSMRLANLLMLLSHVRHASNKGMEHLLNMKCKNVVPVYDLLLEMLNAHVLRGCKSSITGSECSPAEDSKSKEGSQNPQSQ

The term inhibition denotes the drop in the measured response relative to a control, in per cent. Regarding `COc1ccc(NC(=O)c2ccco2)cc1N`, the inhibition was 69% (inactive) (at 10 µM) and 17% under setting [1].

For the compound `Cc1ccc(C(=O)Nc2nc(-c3cccnc3)cs2)o1`, the inhibition reads like this: (at 10 µM) 15% (inactive); under setting [1], 43%.

On to `O=C(CSc1nnc(Nc2ccccc2F)s1)NCc1ccco1`, for which the inhibition was 4% (inactive) (at 10 µM) and 48% under setting [1].

Consider `Cc1ccccc1NC(=O)CSc1nnc(-c2ccco2)c(-c2ccco2)n1`, for which the inhibition is 31% (inactive) (at 10 µM) and 27% under setting [1].

Regarding `CCSc1nc2c(cnn2-c2ccc(C)cc2)c(=O)[nH]1`, the inhibition by setting is: (at 10 µM) 31% (inactive); under setting [1], 29%.

For the compound `C/C(N)=C(/C#N)C(=O)CSc1nnc(Nc2ccccc2C)s1`, the inhibition by setting is: (at 10 µM) 44% (inactive); under setting [1], 13%.

In the case of `CC12CCC(=O)N1C(C(=O)OCC(=O)Nc1sccc1C#N)CS2` (stereo not drawn), the inhibition (at 10 µM) was 37% (inactive) and the inhibition under setting [1] was 47%.

For the compound `CNc1nnc(-c2cc3cc(Cl)ccc3oc2=O)s1`, the inhibition is 0% (inactive) (at 10 µM) and 4% under setting [1].

With `O=C(Cc1cccs1)Nc1nnc(Cc2ccccc2)s1`, the inhibition (at 10 µM) is 18% (inactive) and the inhibition under setting [1] was found to be 29%.

Regarding `COC(=O)c1ccc2c(=O)n(CCCCCC(=O)NCc3ccc4c(c3)OCO4)c(=O)[nH]c2c1`, the inhibition (at 10 µM) was 68% (inactive) and the inhibition under setting [1] is 20%.

Consider `Cc1cs/c(=N\N=C\c2ccc(O)cc2)n1Cc1ccco1`, for which the inhibition runs as follows: (at 10 µM) 45% (inactive); under setting [1], 21%.

Turning to `CCC(=O)Oc1ccc(C(CC)C(CC)c2ccc(OC(=O)CC)cc2)cc1` (stereo not drawn), the inhibition (at 10 µM) was 82% (active) and the inhibition under setting [1] came to 83%.

Regarding `O=S(=O)(NCC(O)COCc1ccco1)c1cccs1` (stereo not drawn), the inhibition is 12% (inactive) (at 10 µM) and 20% under setting [1].

Take `COc1ccc(C2Nc3ccccc3C(=O)N2c2ccccc2)cc1Cn1cc([N+](=O)[O-])cn1` (stereo not drawn): the inhibition by setting is: (at 10 µM) 26% (inactive); under setting [1], 45%.

For `CCOc1cccc2cc(-c3cn4cc(C)ccc4n3)c(=O)oc12`, the inhibition (at 10 µM) is 27% (inactive) and the inhibition under setting [1] was found to be 16%.

On to `CC(=O)Nc1ccc(OC(=O)CC2SC(=O)NC2=O)cc1` (stereo not drawn), for which the inhibition by setting is: (at 10 µM) 59% (active); under setting [1], 66%.

Consider `Cc1ccc(S(=O)(=O)Cc2ccc(C(=O)N3CCN(Cc4ccccc4)CC3)o2)cc1`, for which the inhibition was 37% (inactive) (at 10 µM) and 18% under setting [1].

Regarding `Cc1ccccc1-n1nc(-c2ccc(N)cc2)cc1N`, the inhibition reads like this: (at 10 µM) 25% (inactive); under setting [1], 21%.

As to `O=C(Oc1ccc(-c2cnc3ccccc3n2)cc1)c1ccc(Br)o1`, the inhibition by setting is: (at 10 µM) 72% (active); under setting [1], 29%.

On to `CCCOc1ccc(-c2nn(-c3ccccc3)cc2/C=C2\SC(N)=NC2=O)cc1`, for which the inhibition is, setting by setting: (at 10 µM) 36% (inactive); under setting [1], 19%.

On to `COc1ccc(Cc2nnc(NC(=O)Cc3cccs3)s2)cc1`, for which the inhibition (at 10 µM) is 17% (inactive) and the inhibition under setting [1] is 29%.

For `CCOC(=O)Cn1cnc2sc3c(c2c1=O)CCC3`, the inhibition runs as follows: (at 10 µM) 37% (inactive); under setting [1], 28%.

As to `O=c1oc2ccccc2cc1-c1ccc(O)cc1O`, the inhibition reads like this: (at 10 µM) 42% (inactive); under setting [1], 21%.

`c1ccc(Cc2nnc3sc(-c4ccco4)nn23)cc1`: the inhibition is 18% (inactive) (at 10 µM) and 60% under setting [1].

For `CCc1nc2sc3ccccc3c(=O)c2c(=O)n1Cc1ccco1`, the inhibition was 46% (active) (at 10 µM) and 66% under setting [1].

With `CCCN(CCC)S(=O)(=O)c1ccc(NC(=O)Cc2cccs2)cc1`, the inhibition was 46% (inactive) (at 10 µM) and 20% under setting [1].

As to `COc1ccc2[nH]c3c(c2c1)CCn1c-3nc2ccccc2c1=O`, the inhibition by setting is: (at 10 µM) 16% (inactive); under setting [1], 36%.

For `Cc1cc2n(c1)CCn1c(C)ccc1-2`, the inhibition is, setting by setting: (at 10 µM) 17% (inactive); under setting [1], 31%.

For the compound `O=c1cc(CSc2nnc(-c3cccs3)n2Cc2ccccc2)nc2sc3ccccc3n12`, the inhibition (at 10 µM) is 54% (inactive) and the inhibition under setting [1] was 26%.

As for `COc1cc(OC)cc(C(=O)NC2CCN(C(=O)N3c4ccccc4Sc4ccccc43)CC2)c1`, the inhibition was 21% (inactive) (at 10 µM) and 16% under setting [1].

On to `O=C(O)c1cc(Cl)c2c(c1)[C@@H]1C=CC[C@@H]1[C@H](c1ccc(S(=O)(=O)N3CCOCC3)cc1)N2`, for which the inhibition runs as follows: (at 10 µM) 45% (inactive); under setting [1], 8%.

Turning to `COc1ccc(C2Nc3ccccc3C(=O)N2c2ccc(Cl)cc2)cc1Cn1cc([N+](=O)[O-])cn1` (stereo not drawn), the inhibition was 63% (inactive) (at 10 µM) and 36% under setting [1].

For the compound `O=C(CSc1nnc(-c2ccc(OC(F)F)cc2)o1)NC(=O)NCc1ccco1`, the inhibition was 39% (inactive) (at 10 µM) and 44% under setting [1].

Consider `O=S(=O)(NCc1csc(-c2cccnc2)n1)c1cccs1`, for which the inhibition runs as follows: (at 10 µM) 34% (inactive); under setting [1], 21%.

As to `COc1cc(NC(=O)c2cccs2)c(C(=O)OCC(=O)NCc2ccco2)cc1OC`, the inhibition is, setting by setting: (at 10 µM) 41% (inactive); under setting [1], 47%.

For `Cn1nc([N+](=O)[O-])c2c(-c3nc4ccccc4s3)c(N)n(C3CCCCC3)c2c1=O`, the inhibition (at 10 µM) was 18% (inactive) and the inhibition under setting [1] worked out at 34%.

Turning to `C/C(N)=C(/C#N)C(=O)CSc1nnc(COc2ccccc2Cl)o1`, the inhibition was 44% (inactive) (at 10 µM) and 44% under setting [1].

For the compound `CCOC(=O)N1CCN(S(=O)(=O)c2ccc(C(=O)Nc3nc4ccc(F)cc4s3)cc2)CC1`, the inhibition by setting is: (at 10 µM) 69% (inactive); under setting [1], 39%.

As to `NS(=O)(=O)c1ccc2c(c1)C1C=CCC1C(C1CC=CCC1)N2` (stereo not drawn), the inhibition is, setting by setting: (at 10 µM) 14% (inactive); under setting [1], 2%.

As for `Oc1ccc(-c2nnc(-c3ccccc3)c(-c3ccccc3)n2)cc1`, the inhibition is 38% (inactive) (at 10 µM) and 25% under setting [1].

For the compound `CCC(=O)Nc1ccc(C(=O)Cn2nc(C(=O)O)c3ccccc3c2=O)cc1`, the inhibition was 64% (inactive) (at 10 µM) and 1% under setting [1].

Take `COc1ccc(-c2nnc(SCC(=O)/C(C#N)=C(\C)N)o2)cc1`: the inhibition runs as follows: (at 10 µM) 36% (inactive); under setting [1], 13%.

Take `O=C1C2CC=C(Cl)CC2C(=O)N1CCCCCCN1C(=O)C2CC=C(Cl)CC2C1=O` (stereo not drawn): the inhibition runs as follows: (at 10 µM) 28% (inactive); under setting [1], 36%.

On to `O=C(Oc1cccc(-c2cnc3ccccc3n2)c1)c1ccco1`, for which the inhibition is, setting by setting: (at 10 µM) 9% (inactive); under setting [1], 4%.

Regarding `O=C(Nc1cccc(-c2cnc3ccccc3n2)c1)c1cccc(NC(=O)c2ccco2)c1`, the inhibition by setting is: (at 10 µM) 58% (inactive); under setting [1], 43%.

Consider `Cc1ccccc1OCC1Cc2c(nc(N)c(C#N)c2N)O1` (stereo not drawn), for which the inhibition is, setting by setting: (at 10 µM) 25% (inactive); under setting [1], 11%.

Take `Cc1ccc(C(=O)NCC(=O)OCC(=O)c2c(N)n(C)c(=O)n(C)c2=O)s1`: the inhibition is 5% (inactive) (at 10 µM) and 25% under setting [1].

On to `CS(=O)(=O)c1ccc2nc(NC(=O)CCC(=O)c3cccs3)sc2c1`, for which the inhibition by setting is: (at 10 µM) 62% (inactive); under setting [1], 9%.

In the case of `CCCC1=NN2C(=N)/C(=C\c3ccc(SCc4ccco4)o3)C(=O)N=C2S1`, the inhibition is, setting by setting: (at 10 µM) 13% (inactive); under setting [1], 17%.

For `CC(=O)c1ccc(NC(=S)N2CCC(O)CC2)cc1`, the inhibition is 41% (inactive) (at 10 µM) and 23% under setting [1].

Consider `O=C(CCCn1c(=S)[nH]c2ccccc2c1=O)N1CCN(c2cccc(Cl)c2)CC1`, for which the inhibition reads like this: (at 10 µM) 73% (active); under setting [1], 28%.

With `Cc1cc2oc(=O)cc(COC(=O)c3n[nH]c4ccccc34)c2cc1C`, the inhibition runs as follows: (at 10 µM) 68% (inactive); under setting [1], 18%.

For the compound `Cc1ccnc(NS(=O)(=O)c2ccc(NC(=O)c3cc(-c4ccc(Br)cc4)nc4ccccc34)cc2)n1`, the inhibition was 0% (inactive) (at 10 µM) and 51% under setting [1].

Take `CCOC(=O)c1c(NC(=O)CSc2nnc(-c3ccccc3)o2)sc(C(C)=O)c1C`: the inhibition (at 10 µM) is 40% (inactive) and the inhibition under setting [1] stood at 32%.

As for `COc1cc(C2CC(=O)c3c(ccc4ccccc34)N2)ccc1O` (stereo not drawn), the inhibition was 47% (inactive) (at 10 µM) and 14% under setting [1].

Consider `c1ccc(-c2nnc3sc(Cc4cccs4)nn23)cc1`, for which the inhibition is 18% (inactive) (at 10 µM) and 20% under setting [1].

Consider `CCOC(=O)c1ccc(NC(=O)CSc2nc(C)cc(=O)[nH]2)cc1`, for which the inhibition is, setting by setting: (at 10 µM) 30% (inactive); under setting [1], 2%.

In the case of `CCOC(=O)Cc1cc(=O)n2[nH]c(-c3ccc(C)cc3)cc2n1`, the inhibition was 19% (inactive) (at 10 µM) and 15% under setting [1].

In the case of `O=c1c2c([nH]c3ccccc13)C(=C1CCCC1)CC2`, the inhibition is, setting by setting: (at 10 µM) 42% (inactive); under setting [1], 11%.

In the case of `CCN(CC)c1ccc2c(c1)oc(=O)c1c(Cl)cc(=O)oc12`, the inhibition runs as follows: (at 10 µM) 33% (inactive); under setting [1], 18%.

`Cc1nnc(NC(=O)Cc2cccs2)s1`: the inhibition runs as follows: (at 10 µM) 4% (inactive); under setting [1], 22%.

As for `COc1ccc(NC2=CC(c3cccc(OC)c3)N(c3ccc(OC)cc3)C2=O)cc1` (stereo not drawn), the inhibition by setting is: (at 10 µM) 33% (inactive); under setting [1], 25%.

On to `Cc1ccc(OCc2ccoc2C(=O)O)cc1C`, for which the inhibition by setting is: (at 10 µM) 0% (inactive); under setting [1], 8%.

As to `C/C(=N\Nc1ccc([N+](=O)[O-])cc1)c1cccc(N)c1`, the inhibition by setting is: (at 10 µM) 14% (inactive); under setting [1], 24%.

For `CC(=O)Nc1nonc1-c1nc2ccccc2n1N(C(C)=O)C(C)=O`, the inhibition is, setting by setting: (at 10 µM) 35% (active); under setting [1], 70%.

Turning to `Oc1ccc(/C=N/n2c(-c3ccco3)csc2=Nc2cccnc2)c(O)c1`, the inhibition was 20% (inactive) (at 10 µM) and 18% under setting [1].

Take `O=c1c(C(c2ccc(O)cc2)c2c(O)nc3n(c2=O)CCS3)c(O)nc2n1CCS2`: the inhibition (at 10 µM) was 3% (inactive) and the inhibition under setting [1] was found to be 7%.

Regarding `COc1cccc(NS(=O)(=O)c2ccc3c(c2)C2C=CCC2C(c2ccc(C(=O)O)cc2)N3)c1` (stereo not drawn), the inhibition reads like this: (at 10 µM) 0% (inactive); under setting [1], 9%.

Take `COc1cc2c(cc1O)C(Cc1ccc(O)cc1)NCC2` (stereo not drawn): the inhibition is 72% (active) (at 10 µM) and 11% under setting [1].

These data come from PubChem BioAssay AID1210 (NMMLSC, 2008).
